Calb FLC: affects C. albicans growth with fluconazole; C. albicans CaCi-2 (fluconazole-resistant clinical isolate) + fluconazole, Alamar Blue growth, 48 h; growth inhibition, % (no concentration beside the values); 0.57% of 300,000 active; AID 1979;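 active means growth inhibition above about 58% in most replicates, limit read from the data, passing the limit was not always enough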;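 further: all wells also contain fluconazole at 8 µg/ml as a sub-toxic cotreatment; 0% = median of DMSO wells and 100% = median of geldanamycin control wells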
M18AAP inhibitor: PfM18AAP enzyme inhibition; inhibition, % at 7.35 µM; 1.2% of 290,000 active; recombinant PfM18AAP, H-Glu-NHMec fluorogenic cleavage;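 active means inhibition above the campaign mean inhibition over all tested compounds plus 3 SD, cut at about 28% in these data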;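 further: 0% = plate median of test compound wells and 100% = 2 mM ZnCl2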
Rin1-Abl PPI inh: blocks binding of human Rin1 to Abl | P00519+Q13671 | TR-FRET Rin1/Abl binding, biochemical | inhibition, % at 7.35 µM | 0.4% of 360,000 active; in the data active means inhibition above about 5%, passing the limit was not always enough
Fh CTSL1 inh: blocks F. hepatica cathepsin L1 in PFM18AAP counter-screen | 0.49% of 300,000 active | recombinant F. hepatica cathepsin L1, Z-Leu-Arg-MCA fluorescence | AID 1906 | inhibition, % at 5.96 µM;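 active means inhibition above the mean of all tested compounds plus 3 SD, set per screening campaign, cut at about 17% in these data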;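 further: 0% = plate median of test compound wells and 100% = 1 µM Z-Phe-Ala-diazomethylketone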
Rin1 Abl conf: Rin1-Abl interaction inhibition confirmation. shares compounds with Rin1-Abl PPI inh. TR-FRET Rin1-Abl binding, purified proteins. inhibition, % at 7.35 µM. 49% of 1,300 active. AID 602124
GFP quench: quenches GFP fluorescence, counter-screen for Rin1-Abl inhibitors | shares compounds with Rin1-Abl PPI inh | inhibitors/quenchers counterscreen | inhibition, % at 6.75 µM | 8.5% of 1,300 active;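 further: ABL1-eGFP fusion protein alone without its partner RIN1-SBP; 0% = protein with vehicle and 100% = wells lacking protein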
GFP quench DR: GFP fluorescence interference dose response; shares compounds with Rin1-Abl PPI inh; GFP fluorescence interference/quenching counterscreen; IC50, µM; 230 tested, under 10 active; AID 602182; call rule not given here;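 further: ABL1-eGFP fusion protein alone without its RIN1 binding partner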
* hit, by the source's call; . = no result given. Hits are enriched below; roughly 2.1% of the tested compounds scored in any of these assays. Unless noted, no stated cut-off is given here; in the data, active means inhibition above about 6.5%; inactive means the rest.

SMILES | Calb FLC | M18AAP inhibitor | Rin1-Abl PPI inh | Fh CTSL1 inh | Rin1 Abl conf | GFP quench | others
Cc1ccc(NC(=O)CSc2nnc3n2CCCCC3)cc1 | 5.0 | -7.2 | 6.0* | -1.2 | 0.3 | -1.7
CN(CC(=O)Nc1ccccn1)S(=O)(=O)c1ccc(Cl)cc1 | -1.6 | 2.3 | 35.8* | 2.8 | -3.1 | -1.5
COc1cc(N)c2ncccc2c1Br | . | . | 13.4* | . | -2.6 | 1.8
CSc1nc2ccccc2n1Cc1c(Cl)cccc1Cl | 0.8 | 0.6 | 1.0 | 2.2 | . | .
CC1(C)CC(NC(=S)Nc2ccc(S(N)(=O)=O)cc2)CC(C)(C)N1 | -11.9 | 2.1 | 2.4 | -1.4 | . | .
CCOC(=O)CSc1ccc2nnc(-c3cccnc3)n2n1 | -3.1 | 0.1 | 7.5* | 0.4 | -3.2 | -1.2
COCc1n[nH]c(=S)n1-c1ccccc1 | 17.4 | 11.9 | 3.6 | 1.1 | . | .
CCOC(=O)c1ccc(NC(=O)COc2ccccc2CNCCO)cc1 | -27.6 | -3.3 | 13.3* | -4.6 | 22.6* | -1.3 | GFP quench DR=>67.5
CC(C)c1ccc2nc3sc(C(=O)N4CCc5ccccc5C4)c(N)c3cc2c1 | 5.9 | 8.0 | 2.1 | 1.5 | . | .
COc1ccc(NC(=O)CSc2nnc3n2CCCCC3)cc1 | -0.1 | 1.5 | 1.2 | 0.6 | . | .
CCOC(=O)c1c(CN(C)C)n(-c2ccccc2)c2cc(Br)c(OC)cc12 | 16.5 | -1.5 | -2.8 | 0.9 | . | .
Cc1cc(C(C)(C)C)cc(C)c1COC(=O)CN1C(=O)NC2(CCCC2)C1=O | . | . | 0.1 | . | . | .
O=C(NC1CCCC1)c1ccc(CS(=O)Cc2ccccc2Cl)o1 (centres undefined) | 9.4 | -4.7 | 18.3* | -0.8 | -0.2 | 0.1
CC12CCC(=O)N1C(C(=O)N1CCN(S(=O)(=O)c3ccc(Br)cc3Cl)CC1)CS2 (centres undefined) | 1.8 | . | 18.6* | 0.0 | 17.4* | 1.5 | GFP quench DR=>67.5
CCC(C)n1c(NC(=O)c2ccccc2)c(C#N)c2nc3ccccc3nc21 (centres undefined) | 0.1 | 3.0 | 13.5* | 2.3 | 2.9 | 0.3
CC(=O)c1ccc2c(c1)C1C=CCC1C(C(=O)O)N2 (centres undefined) | . | 21.4 | 13.7* | . | 12.6* | 43.5*
Cc1ccc2nc(N3CCN(c4cccc(C)c4C)CC3)c3nnnn3c2c1 | -4.2 | -8.6 | 4.3 | 1.6 | . | .
CC[C@]12c3[nH]c4ccc(OC)cc4c3CCN1C(=O)C(CC(=O)NCCCN(C)C)C[C@@H]2C(=O)N1CCN(C(=O)c2ccco2)CC1 (some centres undefined) | . | . | 21.1* | . | 22.2* | 0.3 | GFP quench DR=>67.5
CCn1c2ccccc2c2cc(CN3CCN(S(C)(=O)=O)CC3)ccc21 | -0.8 | -12.6 | 6.1* | 4.8 | -2.5 | -1.9
Cc1ccc(C(=O)Nc2ccc(O)cc2C(=O)O)cc1C | -5.2 | 5.7 | 26.7* | 2.9 | 15.8* | -0.1
CSCCCc1cn([C@@H](CO)C(=O)NCCCCCCCCCCC(=O)N2CCNCC2)nn1 | 1.2 | . | 2.4 | 3.9 | . | .
CN(C)S(=O)(=O)N(CC(=O)N1CCN(c2ccccc2F)CC1)c1ccccc1 | 12.7 | 1.6 | -0.6 | -0.5 | . | .
O=C(O)CC1c2ccccc2CCN1S(=O)(=O)c1ccc(F)cc1 (centres undefined) | 2.9 | 3.4 | 0.2 | -2.1 | . | .
CC(NC(=O)c1ccc(N)cc1)c1ccccc1 (centres undefined) | -2.4 | -3.0 | -0.1 | -7.8 | . | .
c1ccc2[nH]c(SCc3cn4ccccc4n3)nc2c1 | -9.9 | 3.8 | 5.6* | 6.5 | -1.7 | 1.1
SMILES | Calb FLC | M18AAP inhibitor | Rin1-Abl PPI inh | Fh CTSL1 inh | Rin1 Abl conf | GFP quench | others
Cc1cc(C)c(S(=O)(=O)NCCSCc2ccco2)c(C)c1 | . | . | 8.5* | . | -1.0 | -0.2
Nc1c(N(Cc2ccccc2)C(=O)CCc2ccccc2)c(=O)[nH]c(=O)n1Cc1ccccc1 | . | . | 9.8* | . | -0.9 | 1.2
COc1ccc(N2CCN(CCCNC(=O)C(=O)c3c[nH]c4ccccc34)CC2)cc1 | 1.0 | 5.0 | -2.1 | -0.1 | . | .
CN1CCN(c2ccc(CNC(=O)C3Cc4c(-c5ccc6c(c5)OCO6)ccnc4O3)cc2)CC1 (centres undefined) | . | . | 15.1* | . | 14.1* | -2.3
Cc1ccc(-c2nnc(-n3ncc(C#N)c3N)c3ccccc23)cc1C | -0.8 | 3.0 | 9.3* | -0.3 | -0.6 | -1.2
O=C(NNc1nc2c(F)cc(F)cc2s1)C1COc2ccccc2O1 (centres undefined) | 11.9 | 0.1 | 1.0 | -0.4 | . | .
CN(C(=O)c1ccc(NC(=O)Cc2ccc(NC(=O)C3CCN(C(=O)C4CCC4)CC3)cc2)cc1)C1CC1 | . | . | 37.4* | . | 61.5* | 0.1
CCCC1CCC(C2=N/C(=C\c3ccc(OC)c(OC)c3)C(=O)O2)CC1 (centres undefined) | -0.1 | -8.1 | -1.0 | 2.9 | . | .
COc1ccccc1N1CCN(c2ccc3c(c2)S(=O)(=O)c2cccc(C(=O)NCC4CC4)c2C3=O)CC1 | . | . | -4.4 | . | . | .
COc1ccc(Cc2nc3ccc(C(=O)NCC4COCCO4)cc3o2)cc1 (centres undefined) | 13.9 | -3.1 | 7.8* | -2.7 | -0.7 | -1.2
COC(=O)CCCCC1SCC2NC(=O)NC21 (centres undefined) | -1.9 | -14.6 | 11.9* | 4.4 | 16.1* | 0.5
O=c1oc2ccccc2n1CCCCCn1c(=O)oc2ccccc21 | -1.9 | -9.1 | 4.8* | -1.6 | -1.2 | -0.6
O=C(NC1CCCCC1)c1ccc(CS(=O)Cc2ccccc2Cl)o1 (centres undefined) | -16.4 | -3.5 | 2.3 | 0.0 | . | .
C=CCn1c(=O)c2c(nc3n2CCCN3CCc2ccc(OC)c(OC)c2)n(C)c1=O | -6.2 | 1.7 | 1.1 | . | . | .
CC[C@]12c3[nH]c4ccc(OC)cc4c3CCN1C(=O)C(CC(=O)NCCc1ccccn1)C[C@@H]2C(=O)N1CCN(C(=O)c2ccco2)CC1 (some centres undefined) | . | . | 16.0* | . | 6.0 | 2.2
CC(=O)NC1=NN(C(C)=O)C(C)(c2ccco2)S1 (centres undefined) | -7.7 | 3.6 | 8.7* | -3.2 | -3.2 | 0.6
COc1ccc(/C=N/NC(=O)Cn2c(Cc3ccc(OC)c(OC)c3)nc3ccccc32)cc1 | -3.9 | -7.0 | 13.8* | -1.2 | 19.4* | -1.9 | GFP quench DR=>67.5
CN1CCN(c2ccc(CNC(=O)C3Cc4c(-c5ccc(Cl)cc5)ccnc4O3)cc2)CC1 (centres undefined) | . | . | 15.2* | . | 9.5* | 1.0
COc1ccc(N2CCN(c3nc4c(c(=O)n(C)c(=O)n4C)n3Cc3ccccc3)CC2)cc1 | 9.1 | 6.4 | 5.8* | -2.6 | 7.7* | -0.1
CCn1c(SCC(=O)Nc2cccc(C)c2)nc2nc3c(cc2c1=O)COC(C)(C)C3 | -3.2 | -4.1 | 7.5* | 3.4 | 12.6* | -0.4
Cc1onc(-c2c(Cl)cccc2Cl)c1NC(=O)NNc1ccccc1 | -16.7 | 15.8 | 4.7 | 0.3 | . | .

Screening data (PubChem)
